The full list was thinned out, with hits kept by preference.
VACV mCherry inh – inhibitors of vaccinia virus infection (mCherry reporter signal) | Vaccinia virus mCherry reporter infection, fluorescence | Potency, µM (top dose mostly 36.5 µM), for the others: at the top dose activity change, negative = inhibition, most hits filed as inhibitors | 0.63% of 310,000 active | AID 720579; calls by dose curve; tested in A549 cells; further: potency means the concentration at half of the fitted maximal effect; on the % scale 0 is the no-effect control and ±100 the full control effect; nearly all actives have a fitted effect of over 35% in size
LASV entry inh – blocks Lassa virus binding to or entry into cells; Lassa virus pseudotype entry inhibition, cell reporter; Potency, µM (titrated, usually from 37.9 µM), inactives show at the highest dose activity change, negative = inhibition, actives largely listed as inhibitors; 1.2% of 300,000 active; AID 540256; calls by dose curve; tested in HEK293 cells; further: potency means the concentration at half of the fitted maximal effect; on the % scale 0 is the no-effect control and ±100 the full control effect; nearly all actives have a fitted effect of over 50% in size
CHX counter – counter-screen for Shiga toxin inhibitors: cycloheximide protein synthesis inhibition; cell reporter, cycloheximide protein synthesis inhibition counterscreen; max response, %; 12% of 300,000 active; AID 2314; in the data active means max response mostly above about 13%, no sharp cut-off; inactive means mostly below about 14%; further: read at 38.3 µM for the half of the compounds with a filed dose; 0% is about no effect
MARV entry inh – blocks Marburg virus binding to or entry into cells | Potency, µM (highest dose often 37.8 µM), inactives show top-dose activity change, negative = inhibition, most hits filed as inhibitors | 1.8% of 300,000 active | Marburg virus pseudotyped entry inhibition, cell reporter | AID 540276; calls by dose curve; tested in HEK293 cells; further: potency means the concentration at half of the fitted maximal effect; on the % scale 0 is the no-effect control and ±100 the full control effect
Vaccinia Venus – vaccinia inhibition (Venus reporter); Vaccinia virus Venus reporter expression, fluorescence; Potency, µM (top dose mostly 36.5 µM), for the others: at the highest dose activity change, negative = inhibition, usual class: inhibitors; 0.46% of 330,000 active; calls by dose curve; tested in A549 cells; further: potency means the concentration at half of the fitted maximal effect; on the % scale 0 is the no-effect control and ±100 the full control effect; nearly all actives have a fitted effect of over 30% in size
Shiga inhibitor – blocks Shiga toxin action in Vero cells | inhibition, % at 38.7 µM | AID 2315 | 9.2% of 290,000 active | Vero cells, Shiga toxin protein synthesis inhibition reporter; in the data active means inhibition mostly above about 28%, no sharp cut-off; inactive means mostly below about 43%; further: 0% is about no effect
Starred values were filed as active, the others as inactive; i = inactive; ? = inconclusive; / = no result shown; + = active, no number; [ ] = dose if it differs, or a comment.

SMILES	VACV mCherry inh	LASV entry inh	CHX counter	MARV entry inh	Vaccinia Venus	Shiga inhibitor
NC(=O)Cc1ccccc1Oc1nccc(-c2c(-c3ccc(F)cc3)ncn2C2CCNCC2)n1	/	-15.5%	/	/	/	/
COc1ccc(/C=C/c2ccc3ccccc3n2)cc1OC	19.9%	/	/	/	-20.1%	/
CC(C)C(=O)Nc1ccc(-c2csc(-c3ccccc3)n2)cc1	-4.4%	?	60.9*	22.0%	-13.6%	81.2*
CCOC(=O)c1ccc(N2C(=O)c3n[nH]c(-c4ccco4)c3C2c2ccc(F)cc2)cc1 (stereo not given)	-24.9%	?	/	?	-12.2%	/
CCOC(=O)CCc1c(C)c2ccc(OCc3nn[nH]n3)cc2oc1=O	/	-1.2%	-4.7	-1.5%	/	23.5
COc1ccc(OCCSc2nnc(C)n2-c2ccccc2)cc1	/	9.2µM*	-2.5	?	/	10.5
Cc1csc(CN(C)C(=O)c2sc3ncnc(NCC4CCCO4)c3c2C)n1 (stereo not given)	i	/	/	/	-2.1%	/
CCCCCCc1c(O)nc(SCCN(C)C)[nH]c1=O	i	-22.2%[46.1 µM]	1.6	?	-13.9%	2.2
c1ccc(-c2cc3nccc(-c4ccccn4)n3n2)cc1	?	?	44.6*	?	-7.9%	94.0*
CCN(CC)S(=O)(=O)c1ccc2oc(C(=O)NCc3ccc(F)cc3)c(C)c2c1	/	5.8µM*	-2.5	?	/	-7.9
c1ccc(OCCOCCSc2ncccn2)cc1	i	-5.8%	20.3*	0.6%	-2.7%	44.7
C/C(CC(=O)Nc1ccc2ccccc2c1)=N\NC(=O)c1ccc(O)c(O)c1	?	?	38.4*	-20.1%[46.1 µM]	-20.9%	85.5*
COC(=O)/C(C#N)=C/c1c(-c2ccccc2)nc2n1CCS2	-5.9%	-1.3%[46.1 µM]	-0.7	-4.7%[46.1 µM]	-10.3%	-3.7
Cc1ccnc2cc(Cl)cc(Cl)c12	-10.5%	/	/	/	-6.9%	/
Cc1ccc(-c2cc(C(F)(F)F)n3nc(-c4cccc(Br)c4)cc3n2)cc1	-8.6%	16.9%[46.1 µM]	/	-3.9%[46.1 µM]	-4.7%	/
CCC(CC)C(=O)Nc1cc(C(=O)NCCc2ccccc2)ccc1Cl	-12.5%	-24.7%	32.8*	4.3%	-7.6%	16.0
C=C(C)CNC(=O)CCc1nnc(C2(c3ccc(Cl)cc3)CCC2)o1	/	/	43.6*	/	/	75.5*
COc1ccc(C(=O)n2c(N)nc3ccccc32)cc1OC	i	-1.5%	24.8*	-17.2%	-13.2%	/
Cn1c2c(c3cnc4cc(Cl)ccc4c31)CNCC2	50.2%	/	/	/	3.1%	/
Nc1ccc(N=Nc2ccccc2)cc1	?	?	40.9*	?	-12.2%	68.8*
COc1cccc(C2CC(c3c(-c4ccccc4)c4cc(Cl)ccc4[nH]c3=O)=NN2S(C)(=O)=O)c1OC (stereo not given)	/	?	7.2	?	?	23.0
C/C=C(\C)C(=O)N[C@@H](c1ccccc1)[C@@H](O)C(=O)O[C@H]1C[C@@]2(O)[C@@H](OC(=O)c3ccccc3)C3[C@](C)(C(=O)[C@H](OC(C)=O)C(=C1C)C2(C)C)[C@@H](O)C[C@H]1OC[C@@]31OC(C)=O (stereo not given in full)	-20.3%	/	-2.7	/	-22.4%	-4.5
NC(N)=NCCC[C@H](NC(=O)c1ccccc1)C(=O)Nc1ccc([N+](=O)[O-])cc1	/	/	-7.5	/	/	-6.1
COC(=O)[C@@H]1C[C@H]1[C@@H](NC(=O)c1cc(C)on1)c1ccccc1	i	/	/	/	-4.4%	/
Cc1ccc(NCCC(=O)c2cccs2)cc1	/	/	45.8*	/	/	80.4*
SMILES	VACV mCherry inh	LASV entry inh	CHX counter	MARV entry inh	Vaccinia Venus	Shiga inhibitor
COC(=O)c1ccc(NC(=O)N2CCCC(C(=O)c3ccccc3OC)C2)cc1 (stereo not given)	-23.3%	/	-2.5	/	-13.0%	26.7
COc1ccc(C(=O)NCCC2=CCCCC2)cc1OC	/	6.2%	45.9*	?	-11.7%	74.5*
Cc1ccc(NC(=O)/C(Cl)=C\c2ccccc2)cc1	i	4.47µM*	5.9	7.94µM*	-21.1%	5.8
Cc1ccc(CC2SC(N=C(N)N)=NC2=O)cc1 (stereo not given)	-17.0%	-3.4%	-4.3	0.0%	-9.3%	23.3
Cc1cc(C(=O)CN2C(=O)c3ccccc3C2=O)c(C)n1Cc1cccs1	-14.7%	-48.2%[14.3 µM]	25.9*	6.51µM*	-17.7%	12.5
CCOc1ccc(/C=N/NC(=O)c2ccc(Cn3cc([N+](=O)[O-])cn3)o2)cc1	?	?	22.7*	11.9%	-17.0%	51.2*
CC(C)C(CCNC(=O)CC(Cc1ccccc1)c1ccco1)c1ccco1 (stereo not given)	/	-5.9%	22.4*	?	/	-10.2
Cc1ccc2ncnc(Oc3ncccc3NC(=O)C(C)(C)C)c2c1	11.5%	-1.7%[46.1 µM]	-1.9	-3.5%[46.1 µM]	21.3%	6.2
COc1ccc2[nH]c(=O)c(C(c3nnnn3C3CCCC3)N(C)C3CCCCC3)cc2c1 (stereo not given)	/	1.6%	-2.5	5.17µM*	/	14.2
Cc1nn(-c2ccccc2)cc1C(=S)Nc1ccccc1	i	?	27.4*	?	-15.4%	64.0*
CCOc1ccc2nc(NC(=O)CS(=O)(=O)c3ccc(Cl)cc3)sc2c1	-9.6%	?	/	/	-1.5%	/
CS(=O)(=O)N1N=C(c2cccs2)CC1c1ccc(F)cc1 (stereo not given)	-10.4%	/	32.6*	/	-12.0%	51.3
COc1cccc(/C=N/Nc2nnc3c(n2)[nH]c2ccccc23)c1OC	-12.2%	?	35.7*	?	-7.4%	50.2*
COc1ccc(NS(=O)(=O)c2ccc3oc(Nc4ccc5c(c4)OCCO5)nc3c2)cc1	/	?	30.1*	-13.9%	?	+
CCc1nnc(N/N=C\c2ccc(OC(C)=O)c(OC)c2)n1N	/	/	1.9	/	/	11.0
O=S(=O)(O)c1cc(O)c(N=Nc2ccc(O)cc2O)c2ccccc12	351.2%	-0.8%[46.1 µM]	/	-1.4%[46.1 µM]	i	/
Cc1ccc(-c2csc(Nc3ccccn3)n2)cc1	?	?	35.0*	2µM*	-9.4%	/
COc1cccc(OC)c1OC(=O)c1ccccc1	i	0.7%[46.1 µM]	/	24.2%	-0.1%	/
CCC(C(=O)OC)n1cnc2c(nnn2-c2ccc(C)cc2)c1=O (stereo not given)	i	/	12.2*	/	-14.8%	21.9*
CCOc1ccc(NC(=O)c2cn3c4c(ccc(Cl)c4c2=O)OC(C)C3)cc1 (stereo not given)	-5.2%	-4.0%[46.1 µM]	/	/	-7.0%	/
CCOC(=O)c1sc(NC(=O)Nc2ccccc2)cc1C	15.8µM*	14.1µM*	151.5*	16.4µM*	12.6µM*	99.0*
C=CCSc1ncc(-c2ccccc2)cn1	-9.0%	19.0%	35.2*	16.8%[46.1 µM]	-1.9%	62.8*
Cn1c(SCc2nc(-c3ccccc3)no2)nnc1-c1ccco1	-10.8%	11.9%	0.9	14.6%	-11.5%	16.1
c1ccc(CCc2nc(-c3cccnc3)no2)cc1	-20.9%	3.7%	22.5*	2.7%[46.1 µM]	-15.2%	52.6*

Assay outcomes: PubChem BioAssay, National Center for Advancing Translational Sciences (NCATS)
